Reference: article PMC10163288
A selection follows. The hit rate among all sequences tested is not known here.

B1: il10ra_site1_sap_24_mot_HHH_b1_02665_000000293_0001_1_18_H_._HHH_b2_00244_0001_0000100001_0000001_0_0001_af2pred_0001 (protein)
chain: SSSSDSRELIRLLRRALELLNDGNPEEAEKLLERAQEIAEEANSLNLRVVIEFVLEQVEQHSSSS
B2: il10ra_site1_normal_mot_HHH_b2_08265_af2_000000206_0001_22_38_H_._HHH_b2_05887_0001_0000200025_0000002_0 (protein)
chain: SSSSSDEEEVEELTREIERLLEEGDLEEAARLIQELLRVAYENKDQEAIQLAWELAQLAKSSSSS
B3: il10ra_site1_normal_mot_HHH_b2_08186_000000021_0001_43_56_H_._HHH_b1_08707_0001_0000400035_0000001_0 (protein)
chain: SSSSSDIEELLEEAERLAEEGNPEEALRLLQEALRLIFENQDEELLQELWEVLRLVARLSSSSSS
B4: il10ra_site1_sap_8_mot_HHH_b1_06348_000000162_0001_1_15_H_._HHH_b1_06922_0001_0000100010_0000001_0_0001_af2pred_0001 (protein)
chain: SSSSSEAEKALRWFLRAVEELLKRGNPEAAKLALRDARFAAKFLNDEEIEERLEELEKLLDSSSS
B5: il10ra_site1_sap_18_mot_HHH_b1_04818_af2_000000063_0001_42_55_H_._HHH_b1_04225_af2_0002_0000100001_0000002_0_0001 (protein)
chain: SSSSDETEEVAELMREAVELDHNGDKEEAERVAREALELAEQLNNDVLRIQAEYLEKLIGSSSSS
B6: il10ra_site1_sap_17_mot_HHH_b2_03328_af2_000000127_0001_1_19_H_._HHH_b1_04993_0001_0000100008_0000001_0_0001 (protein)
chain: SSSSSIRERIIRLLYRALRLAAEGNPEEAERLIEEAHELAEELGDPELERYIRILLHFVRSSSSS
B7: il10ra_site1_sap_16_mot_HHH_b2_04251_af2_000000037_0001_42_56_H_._HHH_b1_07004_0001_0000200017_0000001_0_0001 (protein)
chain: SSSSDVRERAARVAIEVLRIAFQQSDPEALRAVWELFRRIIEEGDPELLEELEQLLEELRSSSSS
B8: il10ra_site1_sap_30_mot_HHH_b2_02053_af2_000000006_0001_3_19_H_._HHH_b2_06177_0001_0000100006_0000002_0_0001_af2pred_dldesign_0_af2pred (protein)
chain: SPEIEAIRALLKENLSLACAALAKLLAESGNQEDIALARELARLLFEDPERAKELAEKLLAELAK
B9: il10ra_site1_normal_mot_8756ee2cf497b5429c717dfc0c0bcfd6_0001_000000186_0001_1_13_H_._HHH_b1_07372_0001_0000100003_0000001_1 (protein)
chain: SSSSSEEAREVYELIRRAAELHRNGNPEEAEEVLKEAEELAREANNDVLLFQIEYLLRHIGSSSS
B10: il10ra_site1_sap_16_mot_HHH_b1_00992_000000182_0001_23_40_H_._HHH_b1_02295_af2_0001_0000300017_0000001_0_0001 (protein)
chain: SEQVREIEELLKRNVEQAIAALAHLLAKSGDPELLRLAKELSRLMFQNPEEARKLVEEILEELKK

These binders were tested against il10ra, Q13651 (assay: yeast display titration).
Sequence of il10ra, Q13651 (Q13651 whole entry): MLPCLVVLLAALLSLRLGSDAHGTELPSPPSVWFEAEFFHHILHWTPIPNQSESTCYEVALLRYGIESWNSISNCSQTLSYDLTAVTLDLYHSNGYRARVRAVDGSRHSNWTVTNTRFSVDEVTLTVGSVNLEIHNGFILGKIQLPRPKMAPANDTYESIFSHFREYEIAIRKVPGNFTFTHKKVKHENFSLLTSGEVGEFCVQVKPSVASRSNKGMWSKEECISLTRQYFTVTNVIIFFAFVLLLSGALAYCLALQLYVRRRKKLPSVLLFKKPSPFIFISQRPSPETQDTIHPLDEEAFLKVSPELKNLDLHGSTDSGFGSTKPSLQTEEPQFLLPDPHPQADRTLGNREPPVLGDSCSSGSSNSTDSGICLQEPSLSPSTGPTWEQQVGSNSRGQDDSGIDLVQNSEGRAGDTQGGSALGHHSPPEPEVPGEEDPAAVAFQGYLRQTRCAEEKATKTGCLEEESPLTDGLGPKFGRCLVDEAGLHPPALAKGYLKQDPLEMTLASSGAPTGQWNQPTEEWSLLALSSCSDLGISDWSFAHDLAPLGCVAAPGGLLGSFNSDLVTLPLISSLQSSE

Apparent Kd, inactive:
B1 no binding seen
B2 no binding seen
B3 no binding seen
B4 no binding seen
B5 no binding seen
B6 no binding seen
B7 no binding seen
B8 no binding seen
B9 no binding seen
B10 no binding seen
